{
  "source": "PubChem BioAssay AID488899",
  "about": "(Broad Institute, 2010)",
  "note": "In all, about 330,000 compounds went through this assay and about 2,800 (0.85%) were called active.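 Rule for the calls: active = mean inhibition across replicates of 60% or more, whatever share of single replicates reaches that level; inconclusive = some that reach 60%, reason not given; inactive = mean inhibition across replicates below 60%.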 Shown is part of a subset that was picked to be rich in actives.",
  "data": [
    {"assay": "MITF transcriptional activity suppression – cell-based, SK-MEL-5, single point, luciferase, primary screen (AID 488899)", "conditions": "SK-MEL-5 TRPM1 promoter luciferase, 24 h; at 12.5 µM; active compounds read high", "values": [
      {"smiles": "CCOC(=O)C1(Cc2ccccc2C)CCCN(S(C)(=O)=O)C1", "note": "(stereo not drawn)", "inhibition": "0.048% (inactive)"},
      {"smiles": "CC(C)Nc1nnc(SC(C)C(=O)N(C)C2CCCCC2)s1", "note": "(stereo not drawn)", "inhibition": "3.93% (inactive)"},
      {"smiles": "CC(=O)c1ccc(N2CCN(C(=O)CCNC(=O)Cn3ccc4ccccc4c3=O)CC2)cc1", "inhibition": "0.055% (inactive)"},
      {"smiles": "O=C(NCCc1ccc(C(F)(F)F)cc1)c1ccc2c(c1)OCO2", "inhibition": "-3.11% (inactive)"},
      {"smiles": "CCOC(=O)CCCNC(=O)CN1C(=O)NC(CCc2ccccc2)C1=O", "note": "(stereo not drawn)", "inhibition": "4.69% (inactive)"},
      {"smiles": "CCCCOc1ccc(C(=O)NN2CCN(C)CC2)cc1", "inhibition": "-7.2% (inactive)"},
      {"smiles": "CC(C)OC(=O)CN1CCN(c2ccc(Cl)cc2)CC1", "inhibition": "-22.1% (inactive)"},
      {"smiles": "CC1CC(C)CN(CC(=O)N2c3ccccc3CCc3ccccc32)C1", "note": "(stereo not drawn)", "inhibition": "-0.982% (inactive)"},
      {"smiles": "CCOC(=O)N1CCN(C(=O)c2ccc3c(=O)n(CCc4ccc(OC)c(OC)c4)c(=O)[nH]c3c2)CC1", "inhibition": "2.29% (inactive)"},
      {"smiles": "CCC1=C(OC(=O)N(CC)CC)N2C(=O)OC(=NCCc3c[nH]c4ccccc34)[C@]2(C)[C@H]2C1=CC[C@H]1C(=O)N(CC)C(=O)[C@H]12", "inhibition": "1.76% (inactive)"},
      {"smiles": "CCn1nnc2cc(C(=O)Nc3ccc(C(=O)OC(C)C)cc3)ccc21", "inhibition": "21.6% (inactive)"},
      {"smiles": "O=C(O)CCCCCNc1ncnc2ccc(Br)cc12", "inhibition": "1.66% (inactive)"},
      {"smiles": "COc1cc(SC)ccc1C(=O)Nc1nc(C)cs1", "inhibition": "88.5% (active)"},
      {"smiles": "Cc1ccc(CN(CC(=O)NCC2CCCO2)S(=O)(=O)c2ccc(C)cc2)cc1", "note": "(stereo not drawn)", "inhibition": "-1.73% (inactive)"},
      {"smiles": "CCOC(=O)N1CCN(S(=O)(=O)c2cc3c(cc2C)NC(=O)CO3)CC1", "inhibition": "2.83% (inactive)"},
      {"smiles": "C#CCOCCOCCOCCNc1nc(N2CCN(C(=O)CCCCCCCCCCNC(=O)[C@H](CCCCN)n3cc(C)nn3)CC2)nc(N2CCN(C(=O)CCCCCCCCCCNC(=O)[C@H](CO)n3cc(CCCSC)nn3)CC2)n1", "inhibition": "47.5% (inactive)"},
      {"smiles": "CC(OC(=O)CNC(=O)c1ccc(Cl)c([N+](=O)[O-])c1)C(=O)NCc1ccco1", "note": "(stereo not drawn)", "inhibition": "-4.83% (inactive)"},
      {"smiles": "Cc1cccc(NC(=O)c2nc[nH]c2C(=O)NCC(=O)OCc2ccccc2)c1", "inhibition": "-4.1% (inactive)"},
      {"smiles": "COc1ccc2nc(N3CCN(C(=O)c4ccc([N+](=O)[O-])o4)CC3)sc2c1", "inhibition": "67.3% (active)"},
      {"smiles": "CC(=O)Nc1ccc(NC(=O)C(C)OC(=O)c2ccccc2C(=O)c2ccc(Cl)c([N+](=O)[O-])c2)cc1", "note": "(stereo not drawn)", "inhibition": "75.9% (active)"},
      {"smiles": "COc1cc(/C=C2\\Oc3ccc(C#Cc4ccc(O)cc4)cc3C2=O)cc(OC)c1", "inhibition": "73.1% (active)"},
      {"smiles": "O=C(c1ccc2nc(N3CCOCC3)sc2c1)N1CCN(c2ccc(Cl)cc2)CC1", "inhibition": "4.87% (inactive)"},
      {"smiles": "Cc1cc2oc(=O)cc(CN3CCN(Cc4ccccc4)CC3)c2cc1C", "inhibition": "-7.61% (inactive)"},
      {"smiles": "CC1CN(C(=O)CCC(=O)NCc2cccnc2)c2ccccc2O1", "note": "(stereo not drawn)", "inhibition": "-4.62% (inactive)"},
      {"smiles": "Oc1c(CN2CCN(c3ccc(F)cc3)CC2)cc(Cl)c2cccnc12", "inhibition": "70.7% (active)"},
      {"smiles": "CCN1CCC(O)(/C=C/c2ccc(C)cc2)C(C(=O)/C=C/c2ccc(C)cc2)C1", "note": "(stereo not drawn)", "inhibition": "77.1% (active)"},
      {"smiles": "Cc1cc(C)cc(OCC(=O)NNC(=O)c2cc3ccccc3oc2=O)c1", "inhibition": "-14.8% (inactive)"},
      {"smiles": "O=C(NNC(=O)c1ccc2ccccc2c1)c1ccc(Cl)cc1", "inhibition": "10.1% (inactive)"},
      {"smiles": "Cc1nc(N)nc(Cl)c1CCC1OCCO1", "inhibition": "-7.11% (inactive)"},
      {"smiles": "O=C(N/N=C/c1cccc(OCc2ccccc2)c1)c1ccc(Br)o1", "inhibition": "4.51% (inactive)"},
      {"smiles": "O=c1[nH]c(=S)[nH]c(O)c1/C=C1\\C=Nc2ccccc21", "inhibition": "65.4% (active)"},
      {"smiles": "O=C1NCC(c2ccccc2)(c2ccccc2)C(=O)N1", "inhibition": "-7.87% (inactive)"},
      {"smiles": "Cc1cccc(C(=O)OC(C)CN2CCN(C)CC2)c1", "note": "(stereo not drawn)", "inhibition": "-41.9% (inactive)"},
      {"smiles": "CCOCCCn1c(NN)nc2ccccc2c1=O", "inhibition": "10.3% (inactive)"},
      {"smiles": "CCOC(=O)/C(=N\\Nc1ccccc1[N+](=O)[O-])c1csc(Nc2ccccc2)n1", "inhibition": "-14.3% (inactive)"},
      {"smiles": "Cc1cccc(-n2ncc(C#N)c2-n2cccc2)c1", "inhibition": "3.18% (inactive)"},
      {"smiles": "C#CCOCCOCCOCCNc1nc(N2CCN(C(=O)CCCCCCCCCCNC(=O)[C@H]([C@@H](C)CC)n3cc(CCCCN=C(N)N)nn3)CC2)nc(N2CCN(C(=O)CCCCCCCCCCNC(=O)[C@H](CO)n3cc(CCCSC)nn3)CC2)n1", "inhibition": "72.9% (active)"},
      {"smiles": "CC(C)OCCCNC(=O)CN1C(=O)/C(=C/c2ccccc2F)Oc2ccccc21", "inhibition": "8.17% (inactive)"}
    ]}
  ]
}
